The nature of test [1]: ATG_E_Box_CIS: Attagene CIS-FACTORIAL HepG2 Assay for human Enhancer Box (E-box) (AID 2282936). The conditions noted are these: HepG2 E-box cis-reporter transcription, actives raise or lower the signal. The gist of the method:
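Measured 24 h post-dosing in HepG2 cells transfected with multiple cis-regulated reporter units, signal being reporter mRNA induction detected by fluorescent RT-PCR with capillary electrophoresis; gain or loss fitted against DMSO.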

The nature of test [2]: ATG_M_61_CIS: Attagene CIS-FACTORIAL HepG2 Assay for M61 Transcription Factor (Internal Marker) (AID 2282937). The conditions noted are these: HepG2 Attagene CIS-FACTORIAL M61 internal marker reporter; actives raise or lower the signal. The method, boiled down:
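Multiplexed reporter mRNA assay, HepG2 human hepatoma cells, 24 h treatment. Signal: FAM-labelled, HpaI-digested RT-PCR fragments by CE. Fit: bidirectional, baseline DMSO.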

The nature of test [3]: ATG_EGR_CIS: Attagene CIS-FACTORIAL HepG2 Assay for human Early Growth Response 1 (EGR1) (AID 2282938). To be noted: HepG2 Attagene CIS-FACTORIAL EGR reporter mRNA; actives raise or lower the signal. The method, boiled down:
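Multiplexed cis-reporter system in human hepatoma HepG2 cells, transiently transfected. Cells are dosed for 24 h; reporter transcripts are amplified, fluorescently tagged and sized by capillary electrophoresis, with DMSO as negative control.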

Test [4] in a line: ATG_M_19_CIS: Attagene CIS-FACTORIAL HepG2 Assay for M19 Transcription Factor (Internal Marker) (AID 2282939). To be noted: HepG2 Attagene CIS-FACTORIAL M19 internal marker reporter; actives raise or lower the signal. The method, boiled down:
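Chemical-treated HepG2 (24 h) with MRTU constructs; reporter transcripts detected by fluorescent RT-PCR fragment analysis on capillary electrophoresis. Internal background marker, DMSO as baseline.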

The nature of test [5]: ATG_Ets_CIS: Attagene CIS-FACTORIAL HepG2 Assay for human Erythroblast Transformation Specific (ETS) (AID 2282941). To be noted: HepG2 ETS cis-reporter transcription, actives raise or lower the signal. The gist of the method: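 Endogenous transcription factor activity read as reporter mRNA via RT-PCR and capillary electrophoresis, with gain or loss fitted bidirectionally against DMSO. Human HepG2 liver cells, transiently transfected CIS reporter constructs, 24 h exposure.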

Test [6] has as its target Hepatocyte nuclear factor 3-beta (Homo sapiens) (UniProt Q9Y261). The test is described as follows: ATG_FoxA2_CIS: Attagene CIS-FACTORIAL HepG2 Assay for human Forkhead box A2 (FOXA2) (AID 2282942). To be noted: HepG2 cis-reporter transcription factor activity, 24 h; actives raise or lower the signal. The method, boiled down:
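Multiplexed cis-element reporter assay in transiently transfected HepG2. Twenty-four hours post-dosing, RNA was reverse-transcribed, amplified, FAM-labelled, HpaI-digested and separated by CE. Activity gain or loss relative to DMSO.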

Test [7] in a line: ATG_FoxO_CIS: Attagene CIS-FACTORIAL HepG2 Assay for human Forkhead box O (FoxO) (AID 2282943). The conditions noted are these: HepG2 Attagene cis-reporter, FoxO element, mRNA; actives raise or lower the signal. The gist of the method: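 HepG2 cells transiently transfected with cis-promoter-driven multiple reporter transcription units; 24 h after chemical dosing, reporter mRNA quantified by RT-PCR, fluorescent primer extension, HpaI digestion and capillary electrophoresis. Bidirectional fitting versus DMSO baseline.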

Test [8] is described as follows: ATG_GATA_CIS: Attagene CIS-FACTORIAL HepG2 Assay for human GATA Binding Protein (AID 2282944). The conditions noted are these: HepG2 GATA cis-element reporter, Attagene multiplex mRNA; actives raise or lower the signal. The method, boiled down: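 Transfected cis-reporter HepG2 cells were treated with chemicals for 24 hours. Total RNA was then converted to cDNA, amplified with reporter-specific primers and analysed by fluorescent capillary electrophoresis, using DMSO-treated wells as baseline.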

Test [9] can be described thus: ATG_ISRE_CIS: Attagene CIS-FACTORIAL HepG2 Assay for human Interferon Regulatory Factor 1 (IRF1) binding to an Interferon-Stimulated Response Element (ISRE) (AID 2282948). To be noted: HepG2 ISRE cis-reporter (Attagene), mRNA transcription readout; actives raise or lower the signal. The gist of the method: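 Endogenous transcription factor activity read as reporter transcript abundance via RT-PCR and capillary electrophoresis. HepG2 cells transiently transfected, 24 h chemical exposure. Gain or loss fitted against DMSO baseline.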

A short description of test [10]: ATG_M_32_CIS: Attagene CIS-FACTORIAL HepG2 Assay for M32 Transcription Factor (Internal Marker) (AID 2282949).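 Further: background control marker of the multiplexed CIS panel rather than a real target.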 To be noted: HepG2 Attagene cis-factorial M32 reporter, mRNA; actives raise or lower the signal. The method, boiled down: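 Transient MRTU transfection of HepG2; 24 h compound treatment; TriZol RNA, oligo(dT) RT, reporter PCR, 6-FAM primer extension, HpaI cut, CE. Gain/loss of signal vs DMSO.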

Test [11] in a line: ATG_M_06_CIS: Attagene CIS-FACTORIAL HepG2 Assay for M06 Transcription Factor (Internal Marker) (AID 2282950). To be noted: HepG2 Attagene CIS-FACTORIAL M06 internal marker reporter; actives raise or lower the signal. The method, boiled down:
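Cells (HepG2, transiently carrying cis-driven reporter units) receive chemical for 24 h before RNA isolation. Reporter cDNA is PCR-amplified, FAM-labelled by primer extension, HpaI-digested and sized on a capillary analyser.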

In test [12] the target is Hepatocyte nuclear factor 6 (Homo sapiens) (UniProt Q9UBC0). Briefly: ATG_HNF6_CIS: Attagene CIS-FACTORIAL HepG2 Assay for human Hepatocyte Nuclear Factor 6 (HNF6) (AID 2282952). To be noted: HepG2 Attagene cis-factorial HNF6 reporter transcription; actives raise or lower the signal. The gist of the method: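 Readout: fluorescent reporter-transcript fragments resolved by capillary electrophoresis after RT-PCR, reflecting endogenous factor activity in transfected HepG2. Exposure 24 h. Gain or loss of signal fitted bidirectionally against DMSO.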

In test [13] the target is Heat shock factor protein 1 (Homo sapiens) (UniProt Q00613). The test is described as follows: ATG_HSE_CIS: Attagene CIS-FACTORIAL HepG2 Assay for human Heat Shock Transcription Factor 1 (HSE) (AID 2282953). To be noted: HepG2 HSE cis-reporter, Attagene RNA transcription; actives raise or lower the signal. The method, boiled down: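 Liver-derived HepG2 cells carry transiently introduced multiple reporter units governed by cis promoters. Reporter RNA measured 24 h post-dose through reverse transcription, PCR amplification, fluorescent labelling and capillary electrophoresis, normalised to DMSO.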

Test [14] is described as follows: ATG_MRE_CIS: Attagene CIS-FACTORIAL HepG2 Assay for human Metal Responsive Element (MRE) (AID 2282954). To be noted: HepG2 MRE cis-reporter transcription, Attagene multiplex; actives raise or lower the signal. The gist of the method:
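Readout: capillary electrophoresis of 6-FAM-labelled, HpaI-digested RT-PCR reporter products. System: HepG2 cells carrying transient multiplexed cis reporters, dosed 24 h. Analysis: bidirectional fit, DMSO baseline.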

Test [15] can be described thus: ATG_PBREM_CIS: Attagene CIS-FACTORIAL HepG2 Assay for human Phenobarbital-responsive Enhancer Module (PBREM) (AID 2282955). To be noted: HepG2 PBREM cis-reporter, Attagene multiplexed transcription; actives raise or lower the signal. The gist of the method:
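Multiplexed cis-reporter readout in human hepatoma HepG2 cells; PBREM-regulated transcript quantified after 24 h exposure by fluorescent RT-PCR fragment analysis. Signal changes up or down fitted relative to DMSO.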

A short description of test [16]: ATG_GLI_CIS: Attagene CIS-FACTORIAL HepG2 Assay for human Zinc Finger Protein GLI1 (AID 2282945). To be noted: HepG2, Attagene cis-factorial reporter mRNA, GLI element; actives raise or lower the signal. The method, boiled down:
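HepG2 cells transiently transfected with cis-promoter multiplexed reporter units report endogenous transcription factor activity. After 24 h chemical exposure, reporter mRNA was quantified by RT-PCR, 6-FAM labelling, HpaI digestion and capillary electrophoresis, with bidirectional fitting against DMSO.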

The target in test [17] is Hypoxia-inducible factor 1-alpha (Homo sapiens) (UniProt Q16665). Briefly: ATG_HIF1a_CIS: Attagene CIS-FACTORIAL HepG2 Assay for human Hypoxia Inducible Factor 1 (HIF1A) (AID 2282951). To be noted: HepG2 Attagene cis-factorial HIF1a reporter transcription; actives raise or lower the signal. The gist of the method:
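Cis-element reporter constructs were transiently transfected into HepG2 cells, which were treated for 24 h; reporter RNA was reverse-transcribed, amplified, labelled and resolved by capillary electrophoresis.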

The nature of test [18]: ATG_GRE_CIS: Attagene CIS-FACTORIAL HepG2 Assay for human Glucocorticoid Response Elements (GRE) (AID 2282947). The conditions noted are these: HepG2 GRE cis-reporter, Attagene multiplex mRNA; actives raise or lower the signal. The method, boiled down:
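HepG2, transient cis-reporter transfection, 24 h. Reporter mRNA: RT-PCR then CE, fluorescence. Fit both directions vs DMSO.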

The nature of test [19]: ATG_ERE_CIS: Attagene CIS-FACTORIAL HepG2 Assay for Estrogen Response Element (ERE) (AID 2282940). To be noted: HepG2 ERE cis-reporter, Attagene RNA transcript; actives raise or lower the signal. The method, boiled down:
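Human liver cells (HepG2) bearing transiently transfected, promoter-regulated reporter units were exposed 24 h. Reporter mRNA induction was detected by capillary electrophoresis of labelled RT-PCR products and fitted bidirectionally to DMSO.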

Test [20] has as its target Bile acid receptor (Homo sapiens) (UniProt Q96RI1). The test is described as follows: ATG_IR1_CIS: Attagene CIS-FACTORIAL HepG2 Assay for human Nuclear Receptor Subfamily 1 Group H Member 4 (NR1H4), IR1 submotif (AID 2282946). To be noted: IR1 reporter transcription, actives raise or lower the signal. The gist of the method: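 Readout: reporter transcript levels by RT-PCR with fluorescent capillary electrophoresis, from HepG2 cells transiently transfected with multiplexed cis-regulated reporters and dosed 24 h. Gain- or loss-of-signal fitted versus DMSO negative control.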

Among the data in PubChem BioAssay (EPA / NIEHS) are outcome and AC50 values, retold here.

Activity calls are given as the source filed them. How the source made its calls: active means hit-call score of the fitted dose curve at least 0.9, where 1 is the maximum; inactive means score below 0.9.

Chain of Hypoxia-inducible factor 1-alpha (Homo sapiens) (Q16665 whole entry, looked up): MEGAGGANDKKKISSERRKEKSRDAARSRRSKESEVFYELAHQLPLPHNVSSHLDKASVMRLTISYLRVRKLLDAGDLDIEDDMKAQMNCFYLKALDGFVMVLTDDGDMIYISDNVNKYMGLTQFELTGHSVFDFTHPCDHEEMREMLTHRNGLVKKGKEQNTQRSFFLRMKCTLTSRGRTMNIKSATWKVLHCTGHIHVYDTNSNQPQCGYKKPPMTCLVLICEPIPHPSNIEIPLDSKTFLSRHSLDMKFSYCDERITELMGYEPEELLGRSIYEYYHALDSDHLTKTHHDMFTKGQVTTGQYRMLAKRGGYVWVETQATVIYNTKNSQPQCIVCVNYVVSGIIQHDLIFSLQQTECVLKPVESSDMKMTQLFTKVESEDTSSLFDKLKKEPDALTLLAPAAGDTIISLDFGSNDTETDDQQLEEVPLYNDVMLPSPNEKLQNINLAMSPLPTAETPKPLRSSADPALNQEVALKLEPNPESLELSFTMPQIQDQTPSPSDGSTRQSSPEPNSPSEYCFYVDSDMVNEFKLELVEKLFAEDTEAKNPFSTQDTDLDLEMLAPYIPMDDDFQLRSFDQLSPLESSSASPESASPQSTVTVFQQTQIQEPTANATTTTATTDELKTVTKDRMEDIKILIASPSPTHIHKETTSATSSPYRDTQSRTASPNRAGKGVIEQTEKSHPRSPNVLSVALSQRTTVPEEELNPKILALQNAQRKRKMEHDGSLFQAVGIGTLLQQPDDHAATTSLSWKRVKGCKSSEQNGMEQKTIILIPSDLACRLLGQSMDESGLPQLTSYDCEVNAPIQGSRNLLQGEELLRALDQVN
Chain of Hepatocyte nuclear factor 6 (Homo sapiens) (Q9UBC0 whole entry, looked up, the tested form may be a part): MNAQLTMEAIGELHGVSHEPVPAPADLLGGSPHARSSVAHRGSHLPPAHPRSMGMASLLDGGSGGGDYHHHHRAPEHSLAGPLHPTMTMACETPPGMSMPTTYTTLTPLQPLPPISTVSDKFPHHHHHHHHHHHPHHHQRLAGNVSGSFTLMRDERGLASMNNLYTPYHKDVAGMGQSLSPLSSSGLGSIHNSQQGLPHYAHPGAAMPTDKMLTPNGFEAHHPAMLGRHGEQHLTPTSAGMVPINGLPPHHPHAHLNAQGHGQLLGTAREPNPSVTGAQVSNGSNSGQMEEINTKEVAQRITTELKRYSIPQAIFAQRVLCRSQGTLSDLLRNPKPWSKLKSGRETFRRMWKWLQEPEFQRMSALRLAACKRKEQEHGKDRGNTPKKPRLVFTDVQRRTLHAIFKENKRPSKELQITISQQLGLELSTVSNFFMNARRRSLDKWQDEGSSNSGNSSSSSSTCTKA
Chain of Hepatocyte nuclear factor 3-beta (Homo sapiens) (Q9Y261 whole entry, looked up): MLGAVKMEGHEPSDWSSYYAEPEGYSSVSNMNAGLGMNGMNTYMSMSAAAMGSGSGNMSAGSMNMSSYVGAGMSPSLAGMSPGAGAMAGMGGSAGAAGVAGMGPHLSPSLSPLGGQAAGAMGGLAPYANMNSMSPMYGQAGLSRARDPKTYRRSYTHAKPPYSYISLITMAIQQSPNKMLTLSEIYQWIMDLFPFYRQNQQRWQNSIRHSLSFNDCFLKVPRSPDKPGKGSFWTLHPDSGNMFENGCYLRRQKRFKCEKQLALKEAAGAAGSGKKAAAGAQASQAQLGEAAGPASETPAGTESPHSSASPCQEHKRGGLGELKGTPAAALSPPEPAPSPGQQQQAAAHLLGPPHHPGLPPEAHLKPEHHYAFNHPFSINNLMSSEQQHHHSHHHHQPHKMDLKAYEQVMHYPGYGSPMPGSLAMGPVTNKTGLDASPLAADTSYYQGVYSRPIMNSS
Chain of Heat shock factor protein 1 (Homo sapiens) (Q00613 whole entry, looked up): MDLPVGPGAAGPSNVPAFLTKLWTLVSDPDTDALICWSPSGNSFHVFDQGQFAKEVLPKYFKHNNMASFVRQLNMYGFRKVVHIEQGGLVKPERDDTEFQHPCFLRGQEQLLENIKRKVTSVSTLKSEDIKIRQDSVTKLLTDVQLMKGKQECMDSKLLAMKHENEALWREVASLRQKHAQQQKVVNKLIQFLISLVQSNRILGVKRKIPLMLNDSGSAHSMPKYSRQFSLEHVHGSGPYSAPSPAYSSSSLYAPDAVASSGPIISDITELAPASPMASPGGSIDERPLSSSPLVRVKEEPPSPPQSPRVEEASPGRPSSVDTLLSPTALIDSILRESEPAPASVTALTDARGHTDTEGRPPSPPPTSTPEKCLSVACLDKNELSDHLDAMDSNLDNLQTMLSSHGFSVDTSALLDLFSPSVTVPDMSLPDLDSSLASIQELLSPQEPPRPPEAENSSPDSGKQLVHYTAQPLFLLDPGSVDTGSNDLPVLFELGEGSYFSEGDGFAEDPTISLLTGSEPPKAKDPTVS
Chain of Bile acid receptor (Homo sapiens) (Q96RI1 whole entry, looked up): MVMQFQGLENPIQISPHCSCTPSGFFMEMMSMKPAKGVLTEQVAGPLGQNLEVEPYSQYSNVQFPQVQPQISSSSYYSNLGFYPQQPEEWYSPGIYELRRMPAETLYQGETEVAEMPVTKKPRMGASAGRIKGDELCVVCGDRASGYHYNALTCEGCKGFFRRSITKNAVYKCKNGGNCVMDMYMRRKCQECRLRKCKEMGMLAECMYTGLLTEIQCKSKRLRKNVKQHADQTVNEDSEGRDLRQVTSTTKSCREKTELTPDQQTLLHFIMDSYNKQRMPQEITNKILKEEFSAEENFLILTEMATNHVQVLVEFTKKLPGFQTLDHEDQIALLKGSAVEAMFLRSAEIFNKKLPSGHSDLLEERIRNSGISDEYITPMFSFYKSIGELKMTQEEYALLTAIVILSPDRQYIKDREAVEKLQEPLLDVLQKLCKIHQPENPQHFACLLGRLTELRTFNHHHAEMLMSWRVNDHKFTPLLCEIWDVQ

In the case of `CCCCNC(=O)NS(=O)(=O)c1ccc(N)cc1`, the result in test [1], in [2], in [3], in [4], in [5] and in test [6] was inactive. The outcome in test [7], in [8], in test [9], in test [10], in [11] and in [12] was inactive. The outcome in test [13], in [14] and in [15] was inactive.

Turning to `Cc1ccc2ccccc2n1`, the result in test [1], in [2], in test [3], in test [4], in [5] and in [6] was inactive. In addition, the result in [7], in [8], in [16], in [9], in test [11] and in test [17] was inactive. In addition, the result in [12], in test [14] and in [15] was inactive.

For `CN1Cc2c(N)cccc2C(c2ccccc2)C1` (stereo unspecified), the result in [1], in [2], in [3], in test [5], in [6] and in test [7] was inactive. Moreover, the result in [8], in test [16], in test [18], in test [9], in test [10] and in [11] was inactive. Moreover, the molecule was classed as inactive in [12], in test [13], in [14] and in test [15].

Take `CN(C)CCCN`: the result in test [1], in test [3], in [4], in [19], in test [5] and in test [6] was inactive. Also, the molecule was classed as inactive in [7], in test [8], in test [16], in test [20], in test [18] and in test [9]. Besides, the molecule was called inactive in test [10], in test [11], in test [17], in [12], in test [13] and in test [14]. For the same molecule, in test [15], the result was inactive.

One may read the AC50 as the concentration giving half of the maximal activity seen. `CC(C)(C)c1cc(CCC(=O)NN)cc(C(C)(C)C)c1O`: the result in test [1], in test [2], in test [3], in test [5], in test [6] and in [7] was inactive. The molecule was classed as inactive in test [8], in test [16], in test [9], in test [10], in test [11] and in test [17]. Also, the molecule was called inactive in test [12], in [13] and in test [15]. For the same molecule, in test [14], the AC50 was 186 µM (active).

For the molecule `CC(=O)c1c(C)cc(C(C)(C)C)cc1C`, the outcome in [1], in test [2], in test [3], in test [5], in test [6] and in [7] was inactive. Also, the outcome in test [8], in test [16], in test [9], in [10], in test [11] and in test [17] was inactive. Further, the molecule was called inactive in test [12], in [13] and in [14].
